In paper PMC7862700, “An all-to-all approach to the identification of sequence-specific readers for epigenetic DNA modifications on cytosine”:

Legend:
Experiment in all cases: DAPPL (digital affinity profiling via proximity ligation, sequencing); 10 mM Tris-HCl pH 7.5, 50 mM NaCl, 1 mM DTT, 4% glycerol, room temperature, 30 min; GST-TFs on glutathione beads, 16-mer random dsDNA library, 0.1% formaldehyde crosslink after washing; high values mean tight binding
Details in all cases: protein: recombinant; tags: N-terminal GST; dsDNA, one strand shown
FLI1 = target: T1, FLI1 (Homo sapiens, UniProt Q01543 1-452)
T1 sequence: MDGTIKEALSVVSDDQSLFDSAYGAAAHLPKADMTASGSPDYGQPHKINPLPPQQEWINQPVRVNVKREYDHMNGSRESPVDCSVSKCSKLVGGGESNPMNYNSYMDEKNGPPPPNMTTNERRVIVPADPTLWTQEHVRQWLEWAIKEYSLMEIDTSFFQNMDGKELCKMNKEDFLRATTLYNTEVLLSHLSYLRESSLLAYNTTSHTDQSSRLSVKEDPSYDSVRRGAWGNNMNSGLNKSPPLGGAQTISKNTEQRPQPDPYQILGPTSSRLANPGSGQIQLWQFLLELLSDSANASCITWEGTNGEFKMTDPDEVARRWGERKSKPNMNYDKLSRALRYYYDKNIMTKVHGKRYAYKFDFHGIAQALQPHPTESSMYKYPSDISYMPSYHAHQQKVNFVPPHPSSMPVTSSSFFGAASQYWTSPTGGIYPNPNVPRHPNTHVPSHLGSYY
In short: (§1)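 Human transcription factors carrying a GST fusion were produced in yeast, bound to glutathione beads, tagged with DNA barcodes and pooled together with a tag-only sample. Each pool was held with 200 nmole of a random double-stranded 16-mer DNA library in Tris/NaCl/DTT/glycerol buffer for 30 min at room temperature, then washed, crosslinked in 0.1% formaldehyde, proximity-ligated with BsaI/T4 ligase (1 h, 37 °C), PCR-amplified and sequenced on an Illumina NextSeq500. Binding signal is the read frequency of each hexamer for a given factor divided by its frequency in the tag-only sample.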

ELK1 = target: T2, ELK1 (Homo sapiens, UniProt P19419 1-428)
T2 sequence: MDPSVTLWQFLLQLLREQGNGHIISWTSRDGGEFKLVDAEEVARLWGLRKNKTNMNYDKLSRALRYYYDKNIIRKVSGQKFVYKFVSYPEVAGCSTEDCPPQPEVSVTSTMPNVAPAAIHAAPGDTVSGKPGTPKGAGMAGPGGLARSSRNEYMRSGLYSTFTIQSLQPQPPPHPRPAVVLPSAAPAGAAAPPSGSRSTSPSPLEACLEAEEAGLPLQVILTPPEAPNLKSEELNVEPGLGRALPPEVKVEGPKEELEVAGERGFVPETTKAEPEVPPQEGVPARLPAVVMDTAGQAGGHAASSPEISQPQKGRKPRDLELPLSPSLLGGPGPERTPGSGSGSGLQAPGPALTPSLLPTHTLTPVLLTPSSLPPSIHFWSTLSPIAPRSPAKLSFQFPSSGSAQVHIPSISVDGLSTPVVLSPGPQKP
In short: as §1

GABPA = target: T3, GABPA (Homo sapiens, UniProt Q06546 1-454)
T3 sequence: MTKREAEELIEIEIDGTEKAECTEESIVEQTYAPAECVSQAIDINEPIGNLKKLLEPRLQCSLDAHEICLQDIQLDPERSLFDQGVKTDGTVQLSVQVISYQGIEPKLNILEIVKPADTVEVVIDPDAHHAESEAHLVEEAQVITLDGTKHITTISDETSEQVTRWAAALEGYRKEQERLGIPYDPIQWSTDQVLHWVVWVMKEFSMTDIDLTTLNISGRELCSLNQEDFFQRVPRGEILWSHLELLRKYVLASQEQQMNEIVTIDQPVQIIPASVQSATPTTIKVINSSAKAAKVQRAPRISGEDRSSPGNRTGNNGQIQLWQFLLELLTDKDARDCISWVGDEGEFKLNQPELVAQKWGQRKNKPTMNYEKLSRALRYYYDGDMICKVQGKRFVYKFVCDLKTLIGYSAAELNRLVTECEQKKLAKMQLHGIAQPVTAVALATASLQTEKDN
In short: as §1

ERG = target: T4, ERG (Homo sapiens, UniProt P11308 1-479)
T4 sequence: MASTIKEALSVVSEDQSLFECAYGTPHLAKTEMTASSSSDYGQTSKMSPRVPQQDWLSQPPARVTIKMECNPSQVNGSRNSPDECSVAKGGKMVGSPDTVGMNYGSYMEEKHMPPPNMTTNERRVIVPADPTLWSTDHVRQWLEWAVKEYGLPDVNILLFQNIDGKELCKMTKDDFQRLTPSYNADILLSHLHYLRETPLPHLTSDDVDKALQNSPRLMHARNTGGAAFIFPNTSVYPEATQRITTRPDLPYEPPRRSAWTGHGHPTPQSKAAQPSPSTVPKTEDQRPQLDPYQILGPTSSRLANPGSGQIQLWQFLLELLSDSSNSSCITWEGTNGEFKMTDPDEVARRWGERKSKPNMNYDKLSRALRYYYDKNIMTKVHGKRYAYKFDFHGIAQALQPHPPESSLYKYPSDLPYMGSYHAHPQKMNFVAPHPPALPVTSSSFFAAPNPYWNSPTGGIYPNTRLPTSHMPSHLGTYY
In short: as §1

ELF1 = ELF1 (Homo sapiens, UniProt P32519 1-619)
In short: as §1

EHF = target: T5, EHF (Homo sapiens, UniProt Q9NZC4 1-300)
T5 sequence: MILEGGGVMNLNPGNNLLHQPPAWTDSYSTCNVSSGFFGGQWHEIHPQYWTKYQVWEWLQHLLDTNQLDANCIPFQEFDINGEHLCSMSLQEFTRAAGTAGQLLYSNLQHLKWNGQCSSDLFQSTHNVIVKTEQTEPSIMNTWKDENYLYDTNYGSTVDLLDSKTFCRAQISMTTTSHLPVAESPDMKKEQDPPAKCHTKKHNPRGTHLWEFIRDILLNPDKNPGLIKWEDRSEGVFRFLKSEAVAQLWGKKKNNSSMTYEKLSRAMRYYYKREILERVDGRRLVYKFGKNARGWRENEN
In short: as §1

SPI1 = SPI1 (Homo sapiens, UniProt P17947 1-270)
In short: as §1

SPIB = SPIB (Homo sapiens, UniProt Q01892 1-262)
In short: as §1

ELK3 = target: T6, ELK3 (Homo sapiens, UniProt P41970 1-407)
T6 sequence: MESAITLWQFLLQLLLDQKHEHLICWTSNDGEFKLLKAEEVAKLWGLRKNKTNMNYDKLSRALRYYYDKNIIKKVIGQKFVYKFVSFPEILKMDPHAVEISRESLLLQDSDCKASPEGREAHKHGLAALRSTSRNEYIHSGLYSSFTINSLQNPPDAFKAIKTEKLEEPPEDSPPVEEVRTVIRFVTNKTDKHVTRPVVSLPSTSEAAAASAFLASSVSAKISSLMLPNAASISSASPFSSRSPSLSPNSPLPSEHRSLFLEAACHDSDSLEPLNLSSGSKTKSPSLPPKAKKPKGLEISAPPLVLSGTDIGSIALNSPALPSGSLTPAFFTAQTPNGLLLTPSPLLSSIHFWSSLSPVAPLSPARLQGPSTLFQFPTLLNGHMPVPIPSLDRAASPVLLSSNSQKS
In short: as §1

Chain of ELF1 (P32519 whole entry): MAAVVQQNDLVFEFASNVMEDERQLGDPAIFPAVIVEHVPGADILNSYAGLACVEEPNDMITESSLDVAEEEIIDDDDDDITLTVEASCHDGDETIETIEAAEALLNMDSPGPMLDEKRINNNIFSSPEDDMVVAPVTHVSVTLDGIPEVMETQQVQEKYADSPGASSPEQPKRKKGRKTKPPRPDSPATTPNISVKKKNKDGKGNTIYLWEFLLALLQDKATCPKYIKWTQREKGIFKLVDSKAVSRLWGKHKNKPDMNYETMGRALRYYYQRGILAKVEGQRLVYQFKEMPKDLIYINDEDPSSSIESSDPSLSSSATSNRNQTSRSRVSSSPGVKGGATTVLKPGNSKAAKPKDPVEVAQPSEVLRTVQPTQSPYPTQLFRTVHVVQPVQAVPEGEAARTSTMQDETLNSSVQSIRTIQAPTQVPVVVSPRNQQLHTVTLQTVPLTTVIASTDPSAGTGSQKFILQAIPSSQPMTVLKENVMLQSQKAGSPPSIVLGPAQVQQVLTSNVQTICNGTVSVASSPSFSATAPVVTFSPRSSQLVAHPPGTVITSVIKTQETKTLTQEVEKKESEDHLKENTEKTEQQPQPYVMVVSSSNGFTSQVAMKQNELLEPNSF
Chain of SPIB (Q01892 whole entry): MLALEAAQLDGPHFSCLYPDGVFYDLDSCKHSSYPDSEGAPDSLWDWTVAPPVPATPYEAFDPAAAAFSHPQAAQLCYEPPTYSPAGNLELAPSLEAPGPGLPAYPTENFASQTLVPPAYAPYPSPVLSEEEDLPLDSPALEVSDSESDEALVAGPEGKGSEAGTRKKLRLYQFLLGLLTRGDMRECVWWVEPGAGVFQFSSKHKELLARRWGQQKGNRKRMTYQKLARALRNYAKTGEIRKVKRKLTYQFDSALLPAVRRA

TTCTAA
binding signal (FLI1): 1.28 fold enrichment (6-mer frequency, TF over GST control)
binding signal (ELK1): 1.23 fold enrichment (6-mer frequency, TF over GST control)
binding signal (GABPA): 1.2 fold enrichment (6-mer frequency, TF over GST control)
binding signal (ERG): 1.25 fold enrichment (6-mer frequency, TF over GST control)
binding signal (ELF1): 1.23 fold enrichment (6-mer frequency, TF over GST control)
binding signal (EHF): 1.22 fold enrichment (6-mer frequency, TF over GST control)
binding signal (SPI1): 1.14 fold enrichment (6-mer frequency, TF over GST control)
binding signal (SPIB): 1.17 fold enrichment (6-mer frequency, TF over GST control)
binding signal (ELK3): 1.08 fold enrichment (6-mer frequency, TF over GST control)
